# Source: PubChem BioAssay (EPA / NIEHS)
# Results filed as inconclusive are left out. The source made the active and inactive calls. How the source made its calls, unless noted: active means hit-call score of the fitted dose curve at least 0.9, where 1 is the maximum; inactive means score below 0.9.
# Key:
# [1] = read-out: Secreted IgG (sIgG), gene 3500; assay: BSK_BT_sIgG: BioMAP Diversity Plus: BT Assay for Secreted IgG (sIgG) Biomarker Activity (AID 2284226); settings: primary human B cells with PBMC
# Summary of the method: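 Human B cell/PBMC co-culture; compound exposure 24 h; sIgG by ELISA; gain-of-signal fit vs DMSO baseline.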
# [2] = UKN2_HCS_IMR90_neural_migration: University of Konstanz (UKN) Leist Lab Neural Crest Cell Migration Assay in human induced IMR90 Pluripotent Stem Cells (UKN2) (AID 2284204); settings: actives raise or lower the signal
# Summary of the method: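 High-content imaging of calcein-AM and Hoechst stained cells quantifies migration into a stopper-defined gap after 24 h compound exposure. Neural crest cells from IMR90 iPSC migrated 24 h in EGF/FGF N2-S medium before dosing; DMSO baseline.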
# [3] = IUF_NPC1b_proliferation_BrdU_72hr: Leibniz Research Institute for Environmental Medicine (IUF) 72-hour Neural Progenitor Cell Bromodeoxyuridine (BrdU) Proliferation Assay (NPC1b) (AID 2284207)
# Summary of the method: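 Human fetal cortex-derived (GW 16-19) neural progenitor spheres, 0.25-0.35 mm, one per well in EGF/FGF proliferation medium, exposed to compound for 72 h at 37C, pH 7.2-7.6. BrdU incorporation over the final 16 h read by luminescence ELISA, relative to DMSO.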
# [4] = IUF_NPC1a_proliferation_area_72hr: Leibniz Research Institute for Environmental Medicine (IUF) 72-hour Neural Progenitor Cell Proliferation Area Assay (NPC1a) (AID 2284208)
# Summary of the method: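 Proliferation is scored as sphere area gain in primary human fetal neural progenitors treated for 72 h in EGF/FGF-containing medium. Viability, LDH and BrdU readouts come from the same wells.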
# [5] = IUF_NPC1_viability_72hr: Viability Assessment at 72 hours in the Leibniz Research Institute for Environmental Medicine (IUF) Neural Progenitor Cell Proliferation Assay (NPC1) (AID 2284209)
# Summary of the method: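 Alamar blue fluorescence (RFU) after 72 h exposure, normalized to DMSO baseline. hNPC spheres from GW 16-19 fetal cortex, single sphere per well in growth-factor medium; no compound renewal.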
# [6] = CCTE_Mundy_HCI_Cortical_Synap_Neur_Matur_NeuriteSpotCountPerNeuriteLength: CCTE's Synaptogenesis and Neurite Maturation Assay in rat cortical cells for Neurite Spot Count per Neurite Length, Mundy Lab (AID 2284210)
# Summary of the method: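 Synaptophysin spots per unit neurite length, measured by automated imaging of MAP2/synaptophysin/Hoechst-stained neurons. Cultures from rat cortex received chemical at DIV 7 with media change through DIV 12; glial growth arrested by AraC at DIV 5; DMSO baseline.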
# [7] = CCTE_Mundy_HCI_Cortical_Synap_Neur_Matur_BPCount: CCTE's Synaptogenesis and Neurite Maturation Assay in rat cortical cells for Branch Point Count, Mundy Lab (AID 2284211)
# Summary of the method: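 In this multiplexed morphology assay, cortical cells from rat receive chemicals at DIV 7 and are fixed at DIV 12, then immunostained and imaged; branch points are counted, with DMSO as baseline.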
# [8] = CCTE_Mundy_HCI_Cortical_NOG_NeuriteCount: CCTE's Neurite Outgrowth Assay in rat cortical cells for Neurite Count, Mundy Lab (AID 2284212);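 further: cells fixed about two days after chemical exposure began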
# Summary of the method: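 Rat cortical primary cells; compound added 2 h post-plating, 1/10 dilution of working solution. Anti-betaIII-tubulin/AF488 ICC; ArrayScan neurite count vs DMSO.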
# [9] = CCTE_Mundy_HCI_Cortical_NOG_NeuriteLength: CCTE's Neurite Outgrowth Assay in rat cortical cells for Neurite Length, Mundy Lab (AID 2284213);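 on AC50: neurites imaged about 48 to 50 h after chemical exposure began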
# Summary of the method: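 First, rat primary cortical cells were plated and, 2 h later, given test chemical as a 1/10 dilution. Finally, βIII-tubulin immunostaining enabled automated imaging of neurite length.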
# [10] = CCTE_Mundy_HCI_Cortical_Synap_Neur_Matur_NeuriteLength: CCTE's Synaptogenesis and Neurite Maturation Assay in rat cortical cells for Neurite Length, Mundy Lab (AID 2284214)
# Summary of the method: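 Read-out: high-content imaging of MAP2-labelled neurites, with synaptophysin and Hoechst co-stain, in rat cortical cultures fixed at DIV 12. Activity fitted in positive direction relative to DMSO baseline.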
# [11] = CCTE_Mundy_HCI_Cortical_Synap_Neur_Matur_NeuriteSpotCountPerNeuron: CCTE's Synaptogenesis and Neurite Maturation Assay in rat cortical cells for Neurite Spot Count per Neuron Count, Mundy Lab (AID 2284215)
# Summary of the method: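 Synapse density is scored as synaptophysin spots along neurites per neuron in fixed rat cortical neurons, measured at DIV 12 after chemical dosing at DIV 7. DMSO is the negative control and activity baseline.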
# [12] = CCTE_Mundy_HCI_Cortical_Synap_Neur_Matur_SynapseCount: CCTE's Synaptogenesis and Neurite Maturation Assay in rat cortical cells for Synapse Count, Mundy Lab (AID 2284218)
# Summary of the method: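 Read-out: synapse number per neuron, automated high-content imaging of fixed cells immunostained for MAP2 and synaptophysin plus Hoechst nuclei. Rat primary cortical cultures, AraC at DIV 5, chemical dosing DIV 7–12. Positive-direction fit relative to DMSO.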
# [13] = CCTE_Mundy_HCI_Cortical_Synap_Neur_Matur_NeuriteCount: CCTE's Synaptogenesis and Neurite Maturation Assay in rat cortical cells for Neurite Count, Mundy Lab (AID 2284222);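 further: exposure from day 7 to day 12 in vitro with readout at day 12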
# Summary of the method: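 Chemical exposure runs DIV 7–12 in rat cortical cultures, glia suppressed by AraC at DIV 5; measurement is at DIV 12. Imaging-derived neurite counts are fitted against DMSO baseline.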
# [14] = CCTE_Mundy_HCI_Cortical_Synap_Neur_Matur_CellBodySpotCount: CCTE's Synaptogenesis and Neurite Maturation Assay in rat cortical cells for Cell Body Spot Count, Mundy Lab (AID 2284223)
# Summary of the method: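 Synapse number at neuronal cell bodies was quantified as synaptophysin puncta per neuron in rat cortical cultures exposed from DIV 7 to DIV 12. Values were normalised to DMSO.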
# [15] = CCTE_Mundy_HCI_hNP1_Pro_ResponderAvgInten: CCTE's Proliferation Assay in human neuroprogenitor cells, Mundy Lab (AID 2284224; active means hit-call score of the fitted dose curve at least 0.9, where 1 is the maximum;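 further: human neural progenitor cells hNP1 derived from WA09 embryonic stem cells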)
# Summary of the method: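 Proliferation was scored as BrdU labelling intensity in human neural progenitors derived from WA09 embryonic cells, measured 26.25 hours after chemical dosing. Activity was fitted relative to DMSO.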
# [16] = TAMU_PeakParms_SingleDonor1434_Chronotropy: Texas A&M University (TAMU) 1.5-hr Human Induced Pluripotent Stem Cell (iPSC)-derived Cardiomyocytes Calcium (Ca+2) Flux Assay for Cardiotoxicity: Chronotropy (changes in peak frequency) (AID 2284217); settings: actives raise or lower the signal
# Summary of the method: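 Beat frequency of single-donor iPSC cardiomyocytes was recorded through a calcium-sensitive dye 1.5 hours after exposure to four concentrations up to 100 uM. An EC05 point of departure was derived.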
# [17] = UKN4_HCS_LUHMES_neurite_outgrowth: University of Konstanz (UKN) Leist Lab Neurite Outgrowth Assay in human LUHMES cells (UKN4) (AID 2284206); settings: actives raise or lower the signal
# Summary of the method: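 Read-out: calcein-AM neurite area by high-content fluorescence imaging, with Hoechst H-33342 viability counterstain, after 24 h chemical exposure of day-2 differentiated LUHMES cells. Activity fitted bidirectionally against DMSO baseline.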
# [18] = CCTE_Mundy_HCI_hN2_NOG_NeuriteCount: CCTE's Neurite Outgrowth Assay in human hN2 cells for Neurite Count, Mundy Lab (AID 2284219; active means hit-call score of the fitted dose curve at least 0.9, where 1 is the maximum)
# Summary of the method: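 In this morphology assay, hNP1-derived neurons received test chemical 2 h post-plating and were fixed two days later in warm paraformaldehyde/sucrose containing Hoechst 33342. Neurites, labelled by rabbit anti-βIII-tubulin (1:800) and Alexa Fluor-488 (1:500), were counted automatically.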
# [19] = CCTE_Mundy_HCI_hN2_NOG_NeuriteLength: CCTE's Neurite Outgrowth Assay in human hN2 cells for Neurite Length, Mundy Lab (AID 2284220; active means hit-call score of the fitted dose curve at least 0.9, where 1 is the maximum)
# Summary of the method: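 Plate hNP1-derived neurons, then add chemical 2 h later as a 1/10 dilution. Stain with anti-βIII-tubulin then Alexa Fluor-488 secondary, and image automatically to measure neurite length.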
# [20] = CCTE_Mundy_HCI_hN2_NOG_NeuronCount: CCTE's Neurite Outgrowth Assay in human hN2 cells for Neuron Count, Mundy Lab (AID 2284221; active means hit-call score of the fitted dose curve at least 0.9, where 1 is the maximum)
# Summary of the method: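 Read-out is the number of betaIII-tubulin-positive neurons imaged by automated high-content analysis, with DMSO as negative control.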
compound,measurement,setting,value
O=C1OC2(c3ccccc31)c1ccc(O)c(Br)c1Oc1c2ccc(O)c1Br,outcome,[1],inactive
c1ccc(Oc2ccccc2)cc1,outcome,[1],inactive
CC1(C)C2=CCCC(C)(C)[C@]23CC[C@H]1C3,AC50,[1],20 µM (active)
C[C@@H]1CCN(C(=O)[C@H](CCCN=C(N)N)NS(=O)(=O)c2cccc3c2NC[C@H](C)C3)[C@@H](C(=O)O)C1,outcome,[1],inactive
CC(=O)c1c(C)c([N+](=O)[O-])c(C(C)(C)C)c([N+](=O)[O-])c1C,AC50,[1],30.5 µM (active)
COCCOCCOCCO,outcome,[2],inactive
same,outcome,[3],inactive
same,outcome,[4],inactive
same,outcome,[5],inactive
same,outcome,[6],inactive
same,outcome,[7],inactive
same,outcome,[8],inactive
same,outcome,[9],inactive
same,outcome,[10],inactive
same,outcome,[11],inactive
same,outcome,[12],inactive
same,outcome,[13],inactive
same,outcome,[14],inactive
same,outcome,[15],inactive
CN(c1nccc(=O)[nH]1)C1CCN(c2nc3ccccc3n2Cc2ccc(F)cc2)CC1,AC50,[1],14.6 µM (active)
CN(C)CCOC(C)(c1ccccc1)c1ccccn1 (stereo unspecified),outcome,[3],inactive
same,outcome,[4],inactive
same,outcome,[5],inactive
same,outcome,[6],inactive
same,outcome,[7],inactive
same,outcome,[8],inactive
same,outcome,[9],inactive
same,outcome,[10],inactive
same,outcome,[11],inactive
same,outcome,[12],inactive
same,outcome,[13],inactive
same,outcome,[14],inactive
same,outcome,[15],inactive
CC(C)NCC(O)COc1ccc(CC(N)=O)cc1 (stereo unspecified),outcome,[16],inactive
CCC(C)c1cc([N+](=O)[O-])cc([N+](=O)[O-])c1OC(=O)OC(C)C (stereo unspecified),AC50,[1],11.1 µM (active)
C=C(C)C(=O)OCCOCCOCCOCCOC(=O)C(=C)C,AC50,[1],20 µM (active)
CCCCCCCCCCCCCCCC(=O)OC/C=C(C)/C=C/C=C(C)/C=C/C1=C(C)CCCC1(C)C,AC50,[1],20 µM (active)
Oc1c(Cl)cc(Cl)c(Cl)c1Cc1c(O)c(Cl)cc(Cl)c1Cl,AC50,[2],0.885 µM (active)
same,AC50,[17],7.47 µM (active)
same,AC50,[3],13.4 µM (active)
same,AC50,[4],17.6 µM (active)
same,outcome,[5],inactive
same,outcome,[6],inactive
same,AC50,[7],8.53 µM (active)
same,AC50,[8],31 µM (active)
same,AC50,[9],23.1 µM (active)
same,AC50,[10],13.4 µM (active)
same,AC50,[11],9.95 µM (active)
same,outcome,[16],inactive
same,AC50,[12],13.1 µM (active)
same,AC50,[18],1.42 µM (active)
same,AC50,[19],1.38 µM (active)
same,AC50,[20],1.4 µM (active)
same,outcome,[13],inactive
same,AC50,[14],9.92 µM (active)
same,outcome,[15],inactive
same,AC50,[1],0.993 µM (active)
COc1ccc(CCN2CCC(Nc3nc4ccccc4n3Cc3ccc(F)cc3)CC2)cc1,AC50,[1],3.17 µM (active)
CC(C)(N=C=O)c1cccc(C(C)(C)N=C=O)c1,outcome,[1],inactive
CS(=O)(=O)c1ccc(C2=C(c3ccccc3)C(=O)OC2)cc1,outcome,[1],inactive
COCCc1ccc(OCC(O)CNC(C)C)cc1 (stereo unspecified),outcome,[3],inactive
same,outcome,[4],inactive
same,outcome,[5],inactive
same,outcome,[6],inactive
same,outcome,[7],inactive
same,outcome,[8],inactive
same,outcome,[9],inactive
same,outcome,[10],inactive
same,outcome,[11],inactive
same,outcome,[12],inactive
same,outcome,[13],inactive
same,outcome,[14],inactive
IC(I)I,outcome,[1],inactive
C=C(C)C(=O)OCCOCCOCCOC(=O)C(=C)C,outcome,[1],inactive
CCCCOC(=O)CCCCCCCC(=O)OCCCC,outcome,[1],inactive
CSCCC=O,outcome,[1],inactive
